The source of these data is PubChem BioAssay (NCATS).

Records with an inconclusive call do not appear. Values without a mark were called inactive. Active and inactive are the calls of the source. Calls come from the whole dose curve; as a rule, active = well fitted curve in the direction sought with a large enough effect; inconclusive = small, poorly fitted or top-dose-only effect, or another doubt; inactive = no such curve, though single readings can be large; an effect the other way counts as inactive or inconclusive.

The nature of experiment [1]: qHTS of pediatric cancer cell lines to identify multiple opportunities for drug repurposing: Primary screen for Rh30 cells (AID 1347107). For activity change, negative = cytotoxic: series mostly up to about 46 µM; % is set by controls: 0 for no effect and ±100 for the full control effect. Note: nearly all actives have a fitted effect of over 75% in size. Note: potency is the fitted concentration of half-maximal effect. The procedure, abridged:
(§1)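 Cells (500-1,000/well) rested 5 h, then received compounds for 48 h; metabolically active cells were measured by CellTiter-Glo luminescence. Final concentrations spanned up to 46 µM (MIPE, 11-point) or 0.59 nM-46 µM (NPC, 8-point) in primary screens, 11-point in follow-ups.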

Experiment [2] in a line: qHTS of pediatric cancer cell lines to identify multiple opportunities for drug repurposing: Primary screen for Rh41 cells (AID 1347108).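 For activity change, negative = cytotoxic: series mostly up to about 46 µM; luminescence drop marks cytotoxic hits.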 Note: nearly all actives have a fitted effect of over 70% in size. Note: potency is the fitted concentration of half-maximal effect. Put shortly:
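Cells plated at 500-1,000/well in growth medium, compounds added after 5 h. MIPE tested at 11 points (from 0.78 nM), NPC at 8 points (from 0.59 nM). CellTiter-Glo luminescence after 48 h; concentration-response curves from primary screen.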
A general note: qHTS replaces the single test concentration by a dilution series.

Experiment [3] in a line: qHTS of pediatric cancer cell lines to identify multiple opportunities for drug repurposing: Confirmatory screen for NB1643 cells (AID 1347109).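 Note: plate controls were DMSO for no effect and bortezomib for full effect; nearly all actives have a fitted effect of over 45% in size.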 The procedure, abridged: as §1
Experiment [4] can be described thus: qHTS of pediatric cancer cell lines to identify multiple opportunities for drug repurposing: Confirmatory screen for A673 cells (AID 1347110).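 Note: potency is the fitted concentration of half-maximal effect; cells exposed to compound for 48 h before the viability read; nearly all actives have a fitted effect of over 65% in size.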 Put shortly: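 Concentration-response curves came straight from titrations: 11 points (0.78 nM to 46 µM) for MIPE and several concentrations (0.59 nM to 46 µM) for NPC in primary, 11 points in follow-up. Readout: ATP luminescence at 48 h.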

Experiment [5] in a line: qHTS of pediatric cancer cell lines to identify multiple opportunities for drug repurposing: Confirmatory screen for SK-N-MC cells (AID 1347111).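 Note: cells exposed to compound for 48 h before the readout; plate controls were DMSO for no effect and bortezomib for full effect; nearly all actives have a fitted effect of over 70% in size.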 Put shortly: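 Seed 500-1,000 cells/well; rest 5 h at 37 degrees C. Pin-transfer compounds, 11-point titration. Incubate 48 h. Add CellTiter-Glo, 15 min RT, read luminescence.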
Experiment [6] can be described thus: qHTS of pediatric cancer cell lines to identify multiple opportunities for drug repurposing: Confirmatory screen for BT-12 cells (AID 1347112).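 Note: viability read after 48 h of compound exposure; % is set by controls: 0 for no effect and ±100 for the full control effect; nearly all actives have a fitted effect of over 55% in size.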 The procedure, abridged: as §1
The nature of experiment [7]: qHTS of pediatric cancer cell lines to identify multiple opportunities for drug repurposing: Confirmatory screen for LAN-5 cells (AID 1347113). Note: % is set by controls: 0 for no effect and ±100 for the full control effect; nearly all actives have a fitted effect of over 65% in size. Put shortly: as §1
The nature of experiment [8]: qHTS of pediatric cancer cell lines to identify multiple opportunities for drug repurposing: Confirmatory screen for DAOY cells (AID 1347114). Note: % is set by controls: 0 for no effect and ±100 for the full control effect; nearly all actives have a fitted effect of over 65% in size. The procedure, abridged: (§2)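 Viability measured as metabolically active cells via CellTiter-Glo luminescence following 48 hours of compound exposure, 11-point dilutions in confirmatory testing. 500-1,000 cells/well plated 5 hours before dosing; controls were DMSO and 2.3 µM bortezomib.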

Experiment [9] is described as follows: qHTS of pediatric cancer cell lines to identify multiple opportunities for drug repurposing: Confirmatory screen for NB-EBc1 cells (AID 1347115).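 Note: cells exposed to compound for 48 h before the viability read; % is set by controls: 0 for no effect and ±100 for the full control effect; nearly all actives have a fitted effect of over 45% in size.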 The procedure, abridged: as §1
Experiment [10] is described as follows: qHTS of pediatric cancer cell lines to identify multiple opportunities for drug repurposing: Confirmatory screen for SJ-GBM2 cells (AID 1347116).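 Note: plate controls were DMSO for no effect and bortezomib for full effect; nearly all actives have a fitted effect of over 60% in size.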 The procedure, abridged:
as §2

Experiment [11] in a line: qHTS of pediatric cancer cell lines to identify multiple opportunities for drug repurposing: Confirmatory screen for BT-37 cells (AID 1347117).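 Note: plate controls were DMSO for no effect and bortezomib for full effect; nearly all actives have a fitted effect of over 55% in size.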 The procedure, abridged: as §1
The nature of experiment [12]: qHTS of pediatric cancer cell lines to identify multiple opportunities for drug repurposing: Confirmatory screen for TC32 cells (AID 1347118).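 Note: cells exposed to compound for 48 h before the read; % is set by controls: 0 for no effect and ±100 for the full control effect; nearly all actives have a fitted effect of over 65% in size.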 The procedure, abridged: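 Measured quantity: luminescence from CellTiter-Glo, reflecting metabolically active TC32 cells following 48 h of compound. Curves came straight from multi-point titrations, with 8 or 11 points in primary and 11 in confirmatory screening.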

Experiment [13] is described as follows: qHTS of pediatric cancer cell lines to identify multiple opportunities for drug repurposing: Confirmatory screen for MG 63 (6-TG R) cells (AID 1347119).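 Note: plate controls were DMSO neutral control for no effect and bortezomib for full effect; nearly all actives have a fitted effect of over 55% in size.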 Put shortly:
as §1

Experiment [14] can be described thus: qHTS of pediatric cancer cell lines to identify multiple opportunities for drug repurposing: Confirmatory screen for control Hh wild type fibroblast cells (AID 1347121).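 Note: plate controls were DMSO for no effect and bortezomib for full effect; nearly all actives have a fitted effect of over 70% in size.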 The procedure, abridged:
as §1

Experiment [15] can be described thus: qHTS of pediatric cancer cell lines to identify multiple opportunities for drug repurposing: Confirmatory screen for Rh41 cells (AID 1347123).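 Note: 48 h compound exposure; plate controls were DMSO for no effect and bortezomib for full effect; nearly all actives have a fitted effect of over 60% in size.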 The procedure, abridged: as §1
The nature of experiment [16]: qHTS of pediatric cancer cell lines to identify multiple opportunities for drug repurposing: Confirmatory screen for RD cells (AID 1347124). Put shortly: as §1
A short description of experiment [17]: qHTS of pediatric cancer cell lines to identify multiple opportunities for drug repurposing: Confirmatory screen for Rh18 cells (AID 1347125). Note: % is set by controls: 0 for no effect and ±100 for the full control effect; nearly all actives have a fitted effect of over 55% in size. The procedure, abridged: as §1
Experiment [18] can be described thus: qHTS of pediatric cancer cell lines to identify multiple opportunities for drug repurposing: Confirmatory screen for Saos-2 cells (AID 1347127).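 Note: plate controls were DMSO for no effect and bortezomib for full effect; nearly all actives have a fitted effect of over 60% in size.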 Put shortly: as §1

For `OC[C@H]1O[C@@H](O[C@H]2[C@@H](O)[C@@](O)(CO)O[C@@H]2CO)[C@H](O)[C@@H](O)[C@@H]1O`, the Potency result in [1] and in experiment [2] was “inactive” in each case.

Consider `O=C(Nc1cccc2c(=O)cc(-c3nn[nH]n3)oc12)c1ccc(OCCCCc2ccccc2)cc1`, for which the Potency result in experiment [1] and in [2] was “inactive” throughout.

Take `NC(=O)c1ncn([C@@H]2O[C@H](CO)[C@@H](O)[C@@H]2O)n1`: the Potency result in [1] and in experiment [2] was “inactive” each time.

For the molecule `O=C(O)c1nc(=O)[nH]c(=O)[nH]1`, the Potency entry in experiment [1] and in experiment [2] was “inactive” throughout.

On to `CN(C)c1nc(Cc2ccc(NC(=O)c3ccc(C(F)(F)F)cc3)cc2)nc(N(C)C)c1CC(=O)O`, for which the Potency result in experiment [1] and in [2] was “inactive” in each case.

In the case of `COc1c(C)c2c(c(O)c1CC=C(C)CCC(=O)O)C(=O)OC2`, the Potency entry in experiment [1] and in experiment [2] was “inactive” each time.

For the molecule `OC(c1cc(C(F)(F)F)nc2c(C(F)(F)F)cccc12)C1CCCCN1` (stereo unspecified), the Potency result in experiment [1] and in experiment [2] was “inactive” each time.

Consider `c1ccc(-c2oc3ncnc(NC[C@@H]4CCCO4)c3c2-c2ccccc2)cc1`, for which the Potency in experiment [1] and in experiment [2] was 18.7 µM (active) throughout.

As for `C[C@@H](O)[C@H]1C(=O)N2C(C(=O)OCOC(=O)C(C)(C)C)=C(SC3CN(C4=NCCS4)C3)[C@H](C)[C@H]12`, the Potency result in experiment [1] and in experiment [2] was “inactive” in each case.

On to `O=C(O)Cc1cccc(OCCCN(Cc2cccc(C(F)(F)F)c2Cl)CC(c2ccccc2)c2ccccc2)c1`, for which the Potency in experiment [1] and in [2] was 23.5 µM (active) each time.

On to `COc1cc(F)c(C(C)C)cc1-c1ccc(C(F)(F)F)cc1CN1C(=O)O[C@H](c2cc(C(F)(F)F)cc(C(F)(F)F)c2)[C@@H]1C`, for which the Potency entry in experiment [1] and in [2] was “inactive” in each case.

For the molecule `CCNC(=O)Nc1ccc(Oc2ncnc(N)c2C=NOC)cc1Cl`, the Potency result in [1] and in experiment [2] was “inactive” throughout.

As to `CC[C@H]1OC(=O)[C@H](C)[C@@H](O[C@H]2C[C@@](C)(OC)[C@@H](O)[C@H](C)O2)[C@H](C)[C@@H](O[C@@H]2O[C@H](C)C[C@H](N(C)C)[C@H]2O)[C@](C)(O)C[C@H](C)C(=NOCOCCOC)[C@H](C)[C@@H](O)[C@]1(C)O`, the Potency entry in experiment [1] and in experiment [2] was “inactive” throughout.

Consider `Cc1nc2c([nH]1)CCN(C(=O)c1ccc(NC(=O)c3ccccc3-c3ccccc3)cc1)c1ccccc1-2`, for which the Potency result in experiment [1] and in experiment [2] was “inactive” each time.

In the case of `O=c1[nH]c(=O)n([C@H]2C[C@@H](O)[C@@H](CO)O2)cc1C(F)(F)F`, the Potency entry in experiment [1] and in experiment [2] was “inactive” each time.

For `Cc1cn([C@@H]2C[C@@H](O)[C@H](CO)O2)c(=O)[nH]c1=O`, the Potency entry in experiment [1] and in experiment [2] was “inactive” in each case.

For `Cn1c(=O)c(-c2c(Cl)cccc2Cl)cc2cnc(Nc3cccc(C(=O)O)c3)nc21`, the Potency entry in experiment [1] and in [2] was “inactive” throughout.

As to `CN(C)CCOc1ccc(C(=C(CCCl)c2ccccc2)c2ccccc2)cc1`, the Potency entry in experiment [1] and in experiment [2] was “inactive” in each case.

In the case of `N#Cc1ccc(Oc2ccc3c(c2)COB3O)cc1`, the Potency entry in experiment [1] and in experiment [2] was “inactive” each time.

Turning to `Cc1ccc2c(=O)c3cccc(CC(=O)O)c3oc2c1C`, in [1], the Potency entry is “inactive”. Moreover, in experiment [2], the Potency was 23.5 µM (active).

As to `CN1CCC(COc2cnc(-c3cccc(Cn4nc(-c5cccc(C#N)c5)ccc4=O)c3)nc2)CC1`, the Potency entry in [1] was “inactive”. In addition, the Potency in experiment [2] was 3.72 µM (active).

For `CCOC(=O)N1CCN([N+]([O-])=NOc2cc(ON=[N+]([O-])N3CCN(C(=O)OCC)CC3)c([N+](=O)[O-])cc2[N+](=O)[O-])CC1`, the Potency entry in experiment [1] and in experiment [2] was “inactive” each time.

As to `N#Cc1c(N(CC(=O)O)CC(=O)O)sc(C(=O)O)c1CC(=O)O`, the Potency result in [1] and in [2] was “inactive” each time.

Turning to `Cc1cnc(Nc2cccc(CN3CCOCC3)c2)nc1Nc1cccc(S(=O)(=O)NC(C)(C)C)c1`, the Potency was 8.33 µM (active) in experiment [1] and 6.62 µM (active) in [2].

As to `CCCCC[C@H](O)C=C[C@H]1[C@H](O)CC(=O)[C@H]1CC=CCCCC(=O)O`, the Potency result in experiment [1] and in [2] was “inactive” each time.

For `CCN1CCC(n2cc(CNc3cc(Cl)c4ncc(C#N)c(Nc5ccc(F)c(Cl)c5)c4c3)nn2)CC1`, the figures for the Potency in experiment [1] and in experiment [2] were 23.5 µM (active) and 14.8 µM (active), respectively.

`CCNC(=O)[C@H]1O[C@@H](n2cnc3c(N)nc(NCCc4ccc(CCC(=O)O)cc4)nc32)[C@H](O)[C@H]1O`: the Potency entry in [1] and in [2] was “inactive” in each case.

As to `CC=C1C2C=C(C)CC1(N)c1ccc(=O)[nH]c1C2` (stereo unspecified), the Potency result in experiment [1] and in experiment [2] was “inactive” in each case.

In the case of `CO[C@@H]1C(N(C)C(=O)c2ccccc2)C[C@H]2O[C@]1(C)n1c3ccccc3c3c4c(c5c6ccccc6n2c5c31)C(=O)NC4=O` (stereo partly specified), the Potency result in experiment [1] and in experiment [2] was “inactive” in each case.

With `COc1ccc2nc3cc(Cl)ccc3c(Nc3cc(CN4CCCC4)c(O)c(CN4CCCC4)c3)c2n1`, the Potency result in experiment [1] and in experiment [2] was “inactive” each time.

As to `CO[C@H]1C=CO[C@@]2(C)Oc3c(C)c(O)c4c(O)c(c(C=NN5CCN(C)CC5)c(O)c4c3C2=O)NC(=O)C(C)=CC=C[C@H](C)[C@H](O)[C@@H](C)[C@@H](O)[C@@H](C)[C@H](OC(C)=O)[C@H]1C`, the results for the activity change, negative = cytotoxic in [1] and in experiment [2] were -1.05% [at 9.22 µM] and -8.55% [at 9.22 µM], respectively.

For the molecule `Cc1cc2nc3c(=O)[nH]c(=O)nc-3n(CC(O)C(O)C(O)CO)c2cc1C` (stereo unspecified), the Potency entry in [1] and in experiment [2] was “inactive” in each case.

For `NCC1CCC(C(=O)O)CC1` (stereo unspecified), the Potency entry in experiment [1] and in experiment [2] was “inactive” throughout.

For `CC(C)(CO)[C@@H](O)C(=O)NCCC(=O)O`, the Potency entry in experiment [1] and in experiment [2] was “inactive” each time.

With `CN(CC=CC#CC(C)(C)C)Cc1cccc2ccccc12`, the Potency entry in experiment [1] and in [2] was “inactive” each time.

With `CCN1C[C@H](C)n2c(c(O)c3c(=O)n(Cc4ccc(F)c(Cl)c4)nc(C(=O)NC)c32)C1=O`, the Potency entry in [1] and in experiment [2] was “inactive” in each case.

With `NC(=O)c1noc([C@H](CCCC2CCCCC2)CC(=O)NO)n1`, the Potency in [1] is 18.7 µM (active); in experiment [2], 14.8 µM (active).

Regarding `NS(=O)(=O)c1cc(Cl)c(Cl)c(S(N)(=O)=O)c1`, the Potency entry in [1] and in experiment [2] was “inactive” in each case.

As for `CC(C)=CCCC(C)=CCCC(C)=CCCC(C)=CCCC(C)=CCCC(C)=CCCC(C)=CCCC(C)=CCCC(C)=CCO`, the Potency entry in [1] and in experiment [2] was “inactive” throughout.

Consider `CC1C(=O)OC2C(O)C34C5CC(C(C)(C)C)C36C(OC(=O)C6O)OC4(C(=O)O5)C12O` (stereo unspecified), for which the Potency result in [1], in experiment [2], in [3], in experiment [5], in [6] and in [7] was “inactive” in each case. Also, the Potency result in [8], in experiment [9], in [10], in [11], in experiment [12] and in [13] was “inactive” each time. The Potency result in [14], in experiment [15], in experiment [16], in [17] and in [18] was “inactive” in each case. Besides, in [4], the Potency is 18.5 µM (active).

Turning to `CN1CCN2c3ncccc3Cc3ccccc3C2C1` (stereo unspecified), the Potency result in experiment [1] and in [2] was “inactive” each time.

As for `C[C@H]1[C@H](O)O[C@@H]2O[C@@]3(C)CC[C@@H]4[C@H](C)CC[C@@H]1[C@@]24OO3`, the Potency result in experiment [1] and in [2] was “inactive” each time.

Take `O=C1CCCC(=O)C1C(=O)c1ccc(C(F)(F)F)cc1[N+](=O)[O-]`: the Potency result in experiment [1] and in [2] was “inactive” throughout.

With `c1cc(OCCN2CCCCC2)cc(-c2n[nH]c3ccc(-c4ncn[nH]4)cc23)c1`, the Potency entry in experiment [1] and in experiment [2] was “inactive” in each case.

Turning to `CCCCN(CCCC)CC(O)c1cc(Cl)cc2c1-c1ccc(Cl)cc1C2=Cc1ccc(Cl)cc1` (stereo unspecified), the Potency result in experiment [1] and in experiment [2] was “inactive” throughout.
